# hgDAF12 agonist = H. glycines DAF-12 receptor agonists, primary screen, cell-based, luminescence, HEK293, GAL4 fusion, UAS-luciferase. HEK293 GAL4-hgDAF12 UAS-luciferase reporter, agonist luminescence; normalized to butyrate control. activation, % at 6.8 µM. actives 1.8% (n = 370,000);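 active means activation above a cutoff set at the mean of all screened compounds plus 3 SD, cut at about 10% in these data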;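 further: 0% = DMSO wells and 100% = sodium butyrate wells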
# DAX1 inh-1 = DAX1 (NR0B1) inhibitors, primary screen, cell-based, HEK293, Gal4-DAX1, luciferase luminescence. AID 504766, 2011. inhibition, % at 6.75 µM. Nuclear receptor subfamily 0 group B member 1 (Homo sapiens), P51843. HEK293 Gal4-DAX1 luciferase reporter. actives 0.99% (n = 340,000);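 active means inhibition above the mean over all tested compounds plus 3 SD, cut at about 4.2% in these data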;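 further: 0% = DAX1-transfected cells with DMSO and 100% = empty-vector control cells with DMSO; inhibition shows as a rise in luminescence from relieved DAX1 repression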
# Target sequence (P51843 207-470 limits assumed): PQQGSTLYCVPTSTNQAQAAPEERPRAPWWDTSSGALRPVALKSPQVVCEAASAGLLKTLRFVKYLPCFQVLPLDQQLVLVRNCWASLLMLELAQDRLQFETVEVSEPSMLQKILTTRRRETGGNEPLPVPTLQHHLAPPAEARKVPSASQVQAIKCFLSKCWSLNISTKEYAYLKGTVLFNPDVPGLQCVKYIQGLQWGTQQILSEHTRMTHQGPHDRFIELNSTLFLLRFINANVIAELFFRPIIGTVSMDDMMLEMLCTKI
# DAX1 inh-2 = DAX1 (NR0B1) inhibitors on StAR promoter, primary screen, cell-based, luminescence, SF-1 (NR5A1), full-length DAX-1. HEK293T StAR-luciferase reporter, SF-1/DAX-1 repression relief. actives 1.1% (n = 370,000). inhibition, % at 6.8 µM;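 active means inhibition above the mean over all tested compounds plus 3 SD, cut at about 3.6% in these data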;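 further: 0% = DAX-1 cells with DMSO and 100% = cells lacking DAX-1 with DMSO; higher inhibition means more luminescence from relief of DAX-1 repression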
# hcDAF-12 act = H. contortus DAF-12 nuclear receptor activators, primary screen, cell-based, luminescence, HEK293, lit1-tk-luc reporter | HEK293 hcDAF-12 lit1-tk-luc reporter; 0% DMSO, 100% Δ7-dafachronic acid | activation, % at 6.8 µM | actives 1.4% (n = 370,000);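 active means activation above the mean of all tested compounds plus 3 SD, cut at about 5.5% in these data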;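 further: 100% = response to 3 µM Δ7-dafachronic acid high control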
# ssDAF-12 act = S. stercoralis DAF-12 nuclear receptor activators, primary screen, cell-based, luminescence, HEK293, GRIP1 co-expression, lit1-tk-luc | HEK293 ssDAF-12/GRIP1 lit1-tk-luc reporter; % of 3 µM dafachronic acid response | Nuclear hormone receptor DAF-12 (Strongyloides stercoralis) | actives 1% (n = 370,000) | activation, % at 6.8 µM | AID 652126, 2013;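 active means activation above the mean over all tested compounds plus 3 SD, cut at about 0.9% in these data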;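 further: 0% = DMSO-only wells and 100% = 3 µM delta7-dafachronic acid wells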
# An asterisk follows results filed as active; x = no result shown. Shown are actives, neighbours in structure and some others; about 4.1% of the full set was active somewhere.
SMILES,hgDAF12 agonist,DAX1 inh-1,DAX1 inh-2,hcDAF-12 act,ssDAF-12 act
Oc1[nH]c2ccccc2c1/C=N/c1nccs1,6.1,1.7,0.9,5.7*,0.6
CN(C)c1nc(-c2ccccc2)ncc1S(=O)(=O)c1ccccc1,1.9,0.0,4.0*,-1.7,-0.1
CC(C)(C)c1ccc(C(=O)/C(C#N)=C/c2cccs2)cc1,0.0,4.6*,0.2,0.0,-1.8
Cc1[nH]ccc2cc3nc4ccccc4c3cc12,3.4,-1.5,-2.2,5.7*,0.7
Cc1cc(C(=O)NNS(=O)(=O)c2cccc(Cl)c2)nn1C(C)(C)C,-0.6,4.2*,0.5,-1.1,-1.0
CC(=O)c1ccccc1NS(=O)(=O)c1ccccc1Cl,12.0*,0.3,0.3,-2.0,-1.3
CCN(CC)C(=O)CC[C@H]1CC[C@]2(CCCN(Cc3cccc4ccccc34)C2)O1,-1.4,x,0.3,-1.4,-0.9
O=C1N(CCCO)CCC12CCC(c1ccccc1)CC2 (centres undefined),5.6,x,0.0,-1.6,-0.5
CC(C)N(Cc1cn(Cc2ccccc2)nn1)S(=O)(=O)c1ccccc1Br,-0.3,x,-0.6,1.6,-1.6
CCOc1ccc2nc(SCC(=O)c3ccc(Cl)s3)sc2c1,2.7,-0.1,-0.6,-0.6,-1.1
N=C1C(=O)OCC1c1ccccc1NC(=O)Nc1ccccc1 (centres undefined),-1.0,7.1*,0.6,4.4,0.1
Cc1sc(N=Nc2ccc(N(C)C)cc2)[n+]([O-])c1C,4.8,2.3,3.7*,4.2,0.0
N#CC1=C(N)Nc2nc3ccccc3n2C1c1ccc(F)cc1 (centres undefined),-1.7,-0.8,-0.9,-2.1,1.3*
CC(C)N1Cc2nnn(Cc3ccccc3)c2-c2cc(F)ccc2S1(=O)=O,-5.3,x,-1.2,-3.5,-1.5
COC(=O)COc1cccc(NC(=O)c2ccc(C)cc2)c1,4.4,-1.1,0.1,-1.9,-1.1
Cc1cc(/C=C(\C#N)C(=O)NC2CC2)c(C)[nH]1,11.9*,3.0,3.3,0.2,0.2
C/C(=N/NC(=O)c1ccccn1)c1ccc(O)cc1,12.6*,4.6*,5.1*,2.9,0.0
C/C(=N\NC(=O)C(O)c1ccccc1)c1ccc(Cl)cc1 (centres undefined),-1.0,1.6,0.6,-0.9,1.4*
COC(=O)C1CN(Cc2ccc(F)cc2)CCS(=O)(=O)N1Cc1cn(Cc2ccc(C)cc2)nn1 (centres undefined),-3.1,x,-0.3,1.3,0.2
COc1ccc(CCN2CC(C(=O)Nc3ccccc3F)CC2=O)cc1OC (centres undefined),-0.9,4.6*,-0.9,-0.8,-0.5
O=C(NCc1ccco1)C1CCCN(c2ncccn2)C1 (centres undefined),2.6,x,0.1,-2.7,-1.0
Nc1[nH]c(C(=O)c2ccccc2)c(-c2ccc(Cl)cc2)c1C(=O)NCCC1=CCCCC1,-1.8,x,x,-0.1,-1.2
COC1=C[C@H](C(=O)NCc2ccccn2)[C@@]2(C)Cc3ccccc3[C@H]2CC1=O,3.5,x,0.5,1.3,-1.2
O=C(Nc1cnc2ccccn2c1=O)c1ccc(F)cc1,10.6*,2.9,1.4,1.1,-0.5
Cc1ccc(-n2nnnc2SCn2nnc3ccccc3c2=O)cc1,13.1*,1.6,0.2,1.4,-0.2
SMILES,hgDAF12 agonist,DAX1 inh-1,DAX1 inh-2,hcDAF-12 act,ssDAF-12 act
CC(C)(C)c1ccc(C(=O)Nc2cccc(S(=O)(=O)NC3=NCCC3)c2)cc1,7.8,0.1,4.0*,2.9,-1.1
COC(=O)[C@@H](Cc1ccccc1)NC(=O)NCCc1ccc(OC)c(OC)c1,1.8,4.3*,-0.6,0.4,-0.9
COC(=O)c1cc2c(c3c4ccccc4n(S(=O)(=O)c4cccc(C)c4)c13)C(=O)N(Cc1ccc(N(C)C)cc1)C2,2.5,x,-1.7,3.2,-0.3
COc1ccc(C(=O)Nc2ccc3ccccc3c2)cc1,9.9,-6.1,2.5,5.8*,0.6
Cc1occc1-c1nnc(SCC(=O)N2CCCCC2C)o1 (centres undefined),-1.9,-1.4,0.1,0.0,-0.8
CN1CCN(C(=O)CCc2nc3ccccc3c(=O)[nH]2)CC1,0.2,1.6,0.5,6.0*,-0.3
Cc1ccc(-c2nc3ccccc3[nH]2)cn1,6.9,4.0,0.8,2.5,-1.3
C=CCN=C1NC(c2cccc(Cl)c2)C(C(=O)OC)=C(C)N1Cc1cccc(C(F)(F)F)c1 (centres undefined),1.4,x,-1.3,-0.1,-1.0
c1ccc(CN2CCOCC2)cc1,0.2,-0.2,0.1,1.1,-1.1
COc1ccc(C(=O)OCCN2CCN(C3CN(Cc4cn(Cc5ccccc5C(F)(F)F)nn4)S(=O)(=O)C3)CC2)cc1OC (centres undefined),-3.0,x,-3.1,-3.3,-2.6
CC(=O)c1nc2ccccc2n1CCc1ccccc1,1.2,1.5,0.0,-0.3,1.2*
O=C(O)c1cccc(N=NN2CCOCC2)c1,6.9,x,3.7*,1.6,-0.5
O=C(NCCO)C1(C(=O)C2CC2)CC(c2ccccn2)=NO1 (centres undefined),-1.9,x,0.6,-0.9,-0.8
COC(=O)C[C@H]1CC[C@@H]2[C@H](COc3ccc(NC(=O)c4cccc(F)c4)cc3C(=O)N2C)O1,-1.3,x,-0.5,0.9,-0.7
CC1Cc2ccccc2N1C(=O)CSc1nc2ccccc2s1 (centres undefined),0.3,0.7,-0.6,-1.5,-1.2
COc1cccc(NC(=O)CN(C)C(C)C(=O)Nc2ccc(C(C)=O)cc2)c1 (centres undefined),-5.0,6.8*,-0.3,-1.4,-1.1
CCOc1ccccc1N1C(=O)CC(Sc2n[nH]c(-c3ccccc3)n2)C1=O (centres undefined),-1.2,4.8*,-0.2,1.4,-1.4
CN(C)CCNc1oc(-c2ccccc2F)nc1C#N,0.0,5.9*,-0.6,-0.3,-1.7
COc1ccc(CCN(Cc2cccs2)S(=O)(=O)c2ccc(F)cc2)cc1OC,-1.3,x,-2.9,-4.3,-0.9
Cc1ccccc1-c1ccc(/C=C2/SC(N3CCOCC3)=NC2=O)o1,-0.1,5.4*,0.1,-2.5,-1.7
CC(=O)O[C@@H]1CCC[C@@]2(C(=O)N(Cc3ccccc3)c3ccc(-c4c(C)noc4C)cc32)[C@H]1NC(=O)CCc1ccccc1,-3.3,x,-1.4,-2.2,-1.1
COc1ccc(-c2nc3c([nH]2)c(=O)n(C)c(=O)n3C)c(OC)c1,2.6,0.5,0.3,2.9,1.1*
CC(C)C[C@@H]1COc2cc(N3CCSCC3)ccc2S(=O)(=O)N1C,3.0,x,-1.7,-0.8,-1.4
CCOC(=O)[C@@]12CCCC=C1N(CCc1ccc(Cl)cc1)C(=O)[C@H]2CC(=O)NCCCCc1ccccc1,-0.6,x,-1.4,0.2,-1.4
CCn1c(COc2ccc(C)cc2)nnc1SCC(=O)Nc1ccc(Oc2ccccc2)cc1,-0.9,x,-0.5,-0.9,-1.2

# High-throughput results (PubChem BioAssay)
